Measured values reported in ChEMBL document CHEMBL2218924, “A broad activity screen in support of a chemogenomic map for kinase signalling research and drug discovery” (Biochem J, 2013).

How the values were obtained:
[1] = molecular target: T1, Serine/threonine-protein kinase TAO2 (Homo sapiens) (UniProt Q9UL54); conditions: at 1 µM
T1 sequence (whole entry): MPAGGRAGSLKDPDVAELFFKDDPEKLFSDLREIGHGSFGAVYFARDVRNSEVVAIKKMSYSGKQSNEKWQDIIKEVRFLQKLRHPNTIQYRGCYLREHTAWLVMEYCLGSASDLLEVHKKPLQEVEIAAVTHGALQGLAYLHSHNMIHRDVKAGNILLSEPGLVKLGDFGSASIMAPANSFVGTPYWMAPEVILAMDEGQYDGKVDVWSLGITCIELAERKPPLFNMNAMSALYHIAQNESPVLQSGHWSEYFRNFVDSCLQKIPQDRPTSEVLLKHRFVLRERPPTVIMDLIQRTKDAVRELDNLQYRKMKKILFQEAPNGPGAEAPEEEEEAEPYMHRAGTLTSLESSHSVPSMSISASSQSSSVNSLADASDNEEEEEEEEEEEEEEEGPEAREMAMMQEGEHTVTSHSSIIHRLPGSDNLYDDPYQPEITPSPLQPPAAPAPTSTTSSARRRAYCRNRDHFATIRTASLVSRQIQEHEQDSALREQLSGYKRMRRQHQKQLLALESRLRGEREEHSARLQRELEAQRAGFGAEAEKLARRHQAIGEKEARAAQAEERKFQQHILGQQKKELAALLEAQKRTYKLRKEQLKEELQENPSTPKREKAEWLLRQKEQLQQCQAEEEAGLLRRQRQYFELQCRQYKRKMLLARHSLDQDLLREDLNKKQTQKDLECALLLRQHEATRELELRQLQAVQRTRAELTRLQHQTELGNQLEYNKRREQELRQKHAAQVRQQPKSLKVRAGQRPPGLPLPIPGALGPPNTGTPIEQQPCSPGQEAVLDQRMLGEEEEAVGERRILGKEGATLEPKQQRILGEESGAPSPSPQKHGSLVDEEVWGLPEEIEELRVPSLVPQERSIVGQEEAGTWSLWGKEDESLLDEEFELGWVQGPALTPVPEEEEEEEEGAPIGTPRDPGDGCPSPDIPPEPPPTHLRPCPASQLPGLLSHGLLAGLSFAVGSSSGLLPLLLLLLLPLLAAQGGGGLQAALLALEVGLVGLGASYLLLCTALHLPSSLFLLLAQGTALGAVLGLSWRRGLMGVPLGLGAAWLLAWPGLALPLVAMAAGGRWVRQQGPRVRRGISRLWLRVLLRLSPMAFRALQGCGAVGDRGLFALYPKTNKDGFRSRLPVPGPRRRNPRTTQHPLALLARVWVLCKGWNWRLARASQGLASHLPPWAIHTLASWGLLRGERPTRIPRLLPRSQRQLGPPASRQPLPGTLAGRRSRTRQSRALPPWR

[2] = molecular target: T1, Serine/threonine-protein kinase TAO2 (Homo sapiens); conditions: at 10 µM
[3] = molecular target: T2, Serine/threonine-protein kinase TAO3 (Homo sapiens) (UniProt Q9H2K8); conditions: at 1 µM
T2 sequence (whole entry): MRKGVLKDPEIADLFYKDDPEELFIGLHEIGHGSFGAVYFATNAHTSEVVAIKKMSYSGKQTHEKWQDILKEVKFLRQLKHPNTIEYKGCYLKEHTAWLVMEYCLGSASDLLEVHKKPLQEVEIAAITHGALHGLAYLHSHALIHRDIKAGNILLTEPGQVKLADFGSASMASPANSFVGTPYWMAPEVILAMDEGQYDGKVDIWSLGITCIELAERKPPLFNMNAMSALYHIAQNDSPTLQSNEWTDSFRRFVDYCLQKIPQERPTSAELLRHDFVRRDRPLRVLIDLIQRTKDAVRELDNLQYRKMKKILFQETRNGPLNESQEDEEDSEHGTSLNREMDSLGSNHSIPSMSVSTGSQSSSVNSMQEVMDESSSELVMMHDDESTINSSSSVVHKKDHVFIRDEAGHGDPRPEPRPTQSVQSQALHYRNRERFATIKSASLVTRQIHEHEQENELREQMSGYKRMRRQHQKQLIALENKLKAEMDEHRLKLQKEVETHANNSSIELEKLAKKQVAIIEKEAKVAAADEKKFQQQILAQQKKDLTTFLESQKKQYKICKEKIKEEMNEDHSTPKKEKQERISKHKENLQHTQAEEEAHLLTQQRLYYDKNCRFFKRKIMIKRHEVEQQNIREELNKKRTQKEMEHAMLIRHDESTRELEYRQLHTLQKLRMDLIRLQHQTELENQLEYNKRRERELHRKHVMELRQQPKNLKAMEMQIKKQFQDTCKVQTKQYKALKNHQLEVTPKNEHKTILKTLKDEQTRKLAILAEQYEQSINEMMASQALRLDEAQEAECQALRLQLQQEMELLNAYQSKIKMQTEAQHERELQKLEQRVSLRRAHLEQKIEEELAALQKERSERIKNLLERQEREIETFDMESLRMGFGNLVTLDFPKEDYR

[4] = molecular target: T2, Serine/threonine-protein kinase TAO3 (Homo sapiens); conditions: at 10 µM
[5] = molecular target: T3, Serine/threonine-protein kinase TBK1 (Homo sapiens) (UniProt Q9UHD2); conditions: at 1 µM
T3 sequence (whole entry): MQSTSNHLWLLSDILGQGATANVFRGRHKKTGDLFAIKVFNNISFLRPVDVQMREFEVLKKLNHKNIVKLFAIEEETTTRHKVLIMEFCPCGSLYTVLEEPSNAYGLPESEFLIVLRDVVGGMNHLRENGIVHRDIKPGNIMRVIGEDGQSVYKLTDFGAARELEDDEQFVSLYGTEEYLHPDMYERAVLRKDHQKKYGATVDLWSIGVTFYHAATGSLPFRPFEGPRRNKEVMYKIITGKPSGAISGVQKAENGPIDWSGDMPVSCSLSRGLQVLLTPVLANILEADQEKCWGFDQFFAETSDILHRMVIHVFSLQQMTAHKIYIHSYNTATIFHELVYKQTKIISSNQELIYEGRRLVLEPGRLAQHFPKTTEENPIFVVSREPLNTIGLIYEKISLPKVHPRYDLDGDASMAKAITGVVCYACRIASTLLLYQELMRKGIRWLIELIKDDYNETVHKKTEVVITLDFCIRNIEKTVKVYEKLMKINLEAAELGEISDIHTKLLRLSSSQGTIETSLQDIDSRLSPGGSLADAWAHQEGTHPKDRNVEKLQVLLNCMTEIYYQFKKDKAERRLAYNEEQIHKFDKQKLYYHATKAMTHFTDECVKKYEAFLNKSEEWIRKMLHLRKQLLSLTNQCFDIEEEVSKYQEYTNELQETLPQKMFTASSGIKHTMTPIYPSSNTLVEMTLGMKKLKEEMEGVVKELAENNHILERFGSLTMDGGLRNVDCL

[6] = molecular target: T3, Serine/threonine-protein kinase TBK1 (Homo sapiens); conditions: at 10 µM
[7] = molecular target: T4, TGF-beta receptor type-1 (Homo sapiens) (UniProt P36897); conditions: at 1 µM
T4 sequence (whole entry): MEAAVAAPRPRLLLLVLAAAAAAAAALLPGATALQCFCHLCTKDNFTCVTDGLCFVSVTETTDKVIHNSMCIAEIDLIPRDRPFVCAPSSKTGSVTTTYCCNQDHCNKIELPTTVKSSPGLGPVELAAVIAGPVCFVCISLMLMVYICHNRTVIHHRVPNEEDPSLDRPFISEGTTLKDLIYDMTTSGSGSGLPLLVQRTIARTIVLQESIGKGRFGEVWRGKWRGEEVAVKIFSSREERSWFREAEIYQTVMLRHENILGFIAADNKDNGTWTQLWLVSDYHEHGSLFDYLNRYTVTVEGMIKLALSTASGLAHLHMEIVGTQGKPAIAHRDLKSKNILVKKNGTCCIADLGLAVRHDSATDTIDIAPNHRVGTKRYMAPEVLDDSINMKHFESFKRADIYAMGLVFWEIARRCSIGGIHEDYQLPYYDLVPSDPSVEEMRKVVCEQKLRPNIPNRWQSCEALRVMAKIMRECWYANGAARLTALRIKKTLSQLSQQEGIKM

[8] = molecular target: T4, TGF-beta receptor type-1 (Homo sapiens); conditions: at 10 µM
[9] = molecular target: Insulin-like growth factor 1 receptor (Homo sapiens) (UniProt P08069); conditions: at 1 µM
Insulin-like growth factor 1 receptor (Homo sapiens), sequence (P08069 31-736 limits assumed): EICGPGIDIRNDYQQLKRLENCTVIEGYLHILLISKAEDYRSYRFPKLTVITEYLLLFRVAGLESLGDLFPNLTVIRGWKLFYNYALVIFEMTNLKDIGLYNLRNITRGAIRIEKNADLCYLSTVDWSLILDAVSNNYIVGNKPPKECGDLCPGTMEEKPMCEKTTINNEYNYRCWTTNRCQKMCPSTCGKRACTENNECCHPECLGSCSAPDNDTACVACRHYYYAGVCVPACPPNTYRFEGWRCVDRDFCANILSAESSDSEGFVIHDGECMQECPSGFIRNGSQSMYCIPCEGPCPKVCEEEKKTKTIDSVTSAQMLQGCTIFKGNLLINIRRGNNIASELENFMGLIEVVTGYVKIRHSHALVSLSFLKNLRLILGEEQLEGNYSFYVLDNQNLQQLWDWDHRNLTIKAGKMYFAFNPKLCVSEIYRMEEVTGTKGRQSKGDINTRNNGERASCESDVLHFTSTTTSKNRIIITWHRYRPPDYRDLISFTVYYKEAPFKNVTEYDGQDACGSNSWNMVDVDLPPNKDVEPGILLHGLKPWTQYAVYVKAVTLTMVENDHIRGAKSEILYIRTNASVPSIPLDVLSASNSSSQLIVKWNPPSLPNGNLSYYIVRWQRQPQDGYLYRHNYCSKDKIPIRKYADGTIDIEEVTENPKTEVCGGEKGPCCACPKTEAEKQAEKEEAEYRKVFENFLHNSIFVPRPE
Insulin-like growth factor 1 receptor (Homo sapiens), sequence (P08069 741-1367 limits assumed): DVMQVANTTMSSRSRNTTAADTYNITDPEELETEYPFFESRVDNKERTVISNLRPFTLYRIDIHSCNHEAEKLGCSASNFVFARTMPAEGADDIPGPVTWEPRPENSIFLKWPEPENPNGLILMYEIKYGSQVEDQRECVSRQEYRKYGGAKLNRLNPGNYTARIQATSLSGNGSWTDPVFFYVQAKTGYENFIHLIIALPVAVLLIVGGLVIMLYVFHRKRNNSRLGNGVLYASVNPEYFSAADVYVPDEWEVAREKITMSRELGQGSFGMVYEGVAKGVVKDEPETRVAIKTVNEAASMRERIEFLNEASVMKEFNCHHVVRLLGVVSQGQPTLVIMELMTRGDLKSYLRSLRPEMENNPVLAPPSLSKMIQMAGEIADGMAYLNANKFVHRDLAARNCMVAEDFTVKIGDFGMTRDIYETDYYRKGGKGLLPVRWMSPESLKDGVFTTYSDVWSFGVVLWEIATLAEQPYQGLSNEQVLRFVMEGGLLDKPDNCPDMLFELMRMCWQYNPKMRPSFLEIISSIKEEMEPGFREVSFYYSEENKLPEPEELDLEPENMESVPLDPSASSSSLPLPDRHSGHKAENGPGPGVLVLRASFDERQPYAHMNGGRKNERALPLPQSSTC

[10] = molecular target: Insulin-like growth factor 1 receptor (Homo sapiens) (UniProt P08069); conditions: at 10 µM
[11] = molecular target: Tyrosine-protein kinase SYK (Homo sapiens) (UniProt P43405); conditions: at 10 µM
[12] = molecular target: T5, Inhibitor of nuclear factor kappa-B kinase subunit alpha (Homo sapiens) (UniProt O15111); conditions: at 1 µM
T5 sequence (whole entry): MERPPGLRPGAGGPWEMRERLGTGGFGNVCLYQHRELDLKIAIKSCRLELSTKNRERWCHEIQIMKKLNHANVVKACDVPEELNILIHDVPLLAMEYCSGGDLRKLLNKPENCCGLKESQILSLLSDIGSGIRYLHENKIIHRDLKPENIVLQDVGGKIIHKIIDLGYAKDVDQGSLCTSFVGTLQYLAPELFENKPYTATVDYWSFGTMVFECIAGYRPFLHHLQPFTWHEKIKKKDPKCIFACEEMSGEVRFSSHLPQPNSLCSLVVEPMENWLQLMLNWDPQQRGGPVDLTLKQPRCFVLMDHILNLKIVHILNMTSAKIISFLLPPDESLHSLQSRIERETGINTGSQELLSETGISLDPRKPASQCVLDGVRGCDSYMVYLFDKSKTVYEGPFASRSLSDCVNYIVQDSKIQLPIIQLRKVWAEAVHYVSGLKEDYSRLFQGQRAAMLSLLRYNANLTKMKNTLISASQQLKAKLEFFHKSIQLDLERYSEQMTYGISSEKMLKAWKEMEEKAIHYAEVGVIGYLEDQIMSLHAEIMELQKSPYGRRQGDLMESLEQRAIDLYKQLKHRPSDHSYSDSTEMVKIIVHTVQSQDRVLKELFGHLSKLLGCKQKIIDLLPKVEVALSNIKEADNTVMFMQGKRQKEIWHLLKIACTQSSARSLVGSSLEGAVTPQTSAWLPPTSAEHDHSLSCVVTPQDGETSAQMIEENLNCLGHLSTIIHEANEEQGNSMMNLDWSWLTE

[13] = molecular target: T5, Inhibitor of nuclear factor kappa-B kinase subunit alpha (Homo sapiens); conditions: at 10 µM
[14] = molecular target: T6, Serine/threonine-protein kinase TAO1 (Homo sapiens) (UniProt Q7L7X3); conditions: at 10 µM
T6 sequence (whole entry): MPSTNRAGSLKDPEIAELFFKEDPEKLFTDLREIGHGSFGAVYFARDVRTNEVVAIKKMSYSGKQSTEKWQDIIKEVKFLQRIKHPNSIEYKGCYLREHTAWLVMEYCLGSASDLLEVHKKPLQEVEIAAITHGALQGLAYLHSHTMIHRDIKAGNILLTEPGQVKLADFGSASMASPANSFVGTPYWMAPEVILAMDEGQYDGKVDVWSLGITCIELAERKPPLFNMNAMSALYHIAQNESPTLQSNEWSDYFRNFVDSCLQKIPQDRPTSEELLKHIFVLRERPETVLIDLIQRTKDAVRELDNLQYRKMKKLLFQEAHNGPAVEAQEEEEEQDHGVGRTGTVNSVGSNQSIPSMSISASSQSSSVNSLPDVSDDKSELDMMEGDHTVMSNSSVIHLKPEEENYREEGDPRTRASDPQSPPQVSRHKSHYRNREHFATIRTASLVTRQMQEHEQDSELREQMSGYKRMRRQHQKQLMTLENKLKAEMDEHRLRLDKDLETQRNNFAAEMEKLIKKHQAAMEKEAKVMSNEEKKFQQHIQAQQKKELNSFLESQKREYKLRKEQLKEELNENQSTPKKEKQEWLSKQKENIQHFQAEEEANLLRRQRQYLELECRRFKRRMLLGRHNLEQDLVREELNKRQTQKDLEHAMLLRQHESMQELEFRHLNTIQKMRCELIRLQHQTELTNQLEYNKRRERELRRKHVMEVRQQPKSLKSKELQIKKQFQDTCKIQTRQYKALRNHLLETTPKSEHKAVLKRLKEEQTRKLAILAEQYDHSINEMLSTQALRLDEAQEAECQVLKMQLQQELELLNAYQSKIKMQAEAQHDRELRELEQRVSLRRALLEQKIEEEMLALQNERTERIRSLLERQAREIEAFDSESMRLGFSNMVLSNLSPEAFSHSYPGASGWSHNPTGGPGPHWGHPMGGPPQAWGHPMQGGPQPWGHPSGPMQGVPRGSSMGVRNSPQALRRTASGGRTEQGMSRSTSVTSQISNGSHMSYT

## NC(=O)Nc1sc(-c2ccc(F)cc2)cc1C(N)=O
[1]
  residual activity: 39%
[2]
  residual activity: 6%
[3]
  residual activity: 61%
[4]
  residual activity: 16%
[5]
  residual activity: 35%
[6]
  residual activity: 6%
[7]
  residual activity: 75%
[8]
  residual activity: 74%
[9]
  residual activity: 65%
[10]
  residual activity: 19%

## N#C/C(=C\c1ccc(O)c(O)c1)C(=O)NCc1ccccc1
[11]
  residual activity: 71%
[5]
  residual activity: 82%
[6]
  residual activity: 65%
[7]
  residual activity: 81%
[12]
  residual activity: 104%
[13]
  residual activity: 89%

## Oc1cccc(-c2nc(N3CCOCC3)c3oc4ncccc4c3n2)c1
[11]
  residual activity: 94%
[14]
  residual activity: 94%
[4]
  residual activity: 93%
[5]
  residual activity: 82%
[6]
  residual activity: 67%
[7]
  residual activity: 82%
[8]
  residual activity: 91%
